Experimental data as given in PubChem BioAssay.
Values joined by “and” are separate entries in the source; they are usually repeats but may differ in a detail not shown here. Identical values can stand only once.

Target: NADPH oxidase 4 (Homo sapiens) (UniProt Q9NPH5)
Test: NOX4-dependent H2O2 signal modulators, primary screen, NOX inhibitor project, cell-based, HEK293-NOX4, tetracycline-induced, Amplex Red fluorescence (AID 1160)
Details: 45 min, higher = more signal, called active from +8 up or from −8 down

Chain of NADPH oxidase 4 (Homo sapiens) (Q9NPH5 whole entry, looked up): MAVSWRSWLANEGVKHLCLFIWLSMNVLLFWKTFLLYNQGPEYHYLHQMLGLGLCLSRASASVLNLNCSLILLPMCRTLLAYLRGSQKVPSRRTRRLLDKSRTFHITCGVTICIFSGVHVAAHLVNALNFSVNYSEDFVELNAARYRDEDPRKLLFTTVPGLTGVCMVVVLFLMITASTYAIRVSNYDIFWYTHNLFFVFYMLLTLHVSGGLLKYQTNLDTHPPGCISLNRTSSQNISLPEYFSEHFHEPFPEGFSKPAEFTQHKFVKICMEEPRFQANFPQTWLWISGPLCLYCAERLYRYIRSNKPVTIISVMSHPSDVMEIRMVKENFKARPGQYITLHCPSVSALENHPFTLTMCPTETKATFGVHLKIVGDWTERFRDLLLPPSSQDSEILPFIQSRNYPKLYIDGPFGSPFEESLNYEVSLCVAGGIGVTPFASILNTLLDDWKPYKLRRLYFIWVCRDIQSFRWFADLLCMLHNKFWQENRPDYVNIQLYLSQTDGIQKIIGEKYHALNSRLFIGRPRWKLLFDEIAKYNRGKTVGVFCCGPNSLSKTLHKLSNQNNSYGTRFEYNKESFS

z-score, inactive:
COC(=O)C1=C(C)N(Cc2ccccc2)[C@]23O[C@](C(=O)OC)(C(=O)N2[C@@H]1c1ccccc1)[C@@H](C(=O)OC)[C@H]3C(=O)OC -1.42 and -0.0445
CO[C@@H]1COC(=O)CC=C[C@H](C)COC(=O)[C@H](C)NC(=O)CC=C[C@H]1C 0.486
COC(=O)C1=C(C)N(Cc2ccccc2)C2=C(C(C)=O)[C@H](c3ccccc3)[C@@](O)(C(=O)OC)C(=O)N2[C@@H]1c1ccccc1 0.687 and 0.321
C[N+](C)(C)CCCCNC(=O)[C@H]1C[C@H]2C(=O)N[C@@H](CCCC[N+](C)(C)C)C(=O)N2[C@H]1c1cccc(OCCO)c1 -0.217 and -0.934
CCOC(=O)NN=C1C[C@@H](O)[C@@H](O)[C@@H]2[C@@H]3C(=O)N(Cc4ccc5c(c4)OCO5)C(=O)[C@@H]3CC[C@@H]12 0.786
C[N+](C)(C)CCCCNC(=O)[C@H]1C[C@H]2C(=O)N[C@@H](CCCC[N+](C)(C)C)C(=O)N2[C@H]1c1ccc(O)cc1 -0.108 and -3.27
O=c1n(-c2ccccc2)c(=O)n2n1CC[C@@H]1C(=NOC[C@@H](O)COCc3ccco3)[C@H]3O[C@H]3[C@@H](O)[C@@H]12 0.113 and -2.01
C=C[C@@H](C)[C@H](O)c1ccc(O)c2ccccc12 -0.696 and -0.723
COC(=O)C1=C(C)N(Cc2ccccc2)C2=C(C(C)=O)C[C@@](O)(C(=O)OC)C(=O)N2[C@@H]1c1ccccc1 0.993 and 0.524
CCC[C@@H]1C[C@@]1(CCC)[C@@H](NC(=O)c1ccc(-c2ccccc2)cc1)c1cccc(Cl)c1 -2.39 and -5.23
C=CCN(CCCC)C(=O)C1N(CCOCCO)C(=O)C2C(C(=O)O)C3C=CC21O3 (stereo not given) -1.77 and -2.02
C=CCN(Cc1ccccc1)C(=O)C1N(CCOCCO)C(=O)C2C(C(=O)O)C3C=CC21O3 (stereo not given) -0.586 and -2.52
C=CC[C@@H](O)c1ccc(O)c2ccccc12 -1.28 and -1.66
CO[C@@H]1C=CCC(=O)N2CCC[C@H]2C(=O)OC[C@H](C)C(=O)OC[C@H]1C 0.208
CN1C(=O)C2CC=C([C@H]3Oc4ccccc4S(=O)(=O)N4CCC[C@@H]34)CC2C1=O (stereo not given in full) -1.36 and -1.47
CCOC(=O)c1ccc(NC(=O)O[C@H]2[C@H](OC(=O)Nc3ccccc3)[C@@H](OC(=O)Nc3ccccc3)[C@@H](OC)O[C@@H]2CO)cc1 -0.578 and -1.01
C=CCN(Cc1ccccc1)C(=O)C(c1cccs1)N(C(=O)/C=C\C(=O)O)c1c(Cl)cccc1CO (stereo not given) -0.662 and -0.417
CC(CO)N1C(=O)[C@@H]2C3C(=O)OCCC=C[C@H]3OC23C=CCN(CCN2CCOCC2)C(=O)[C@@H]13 (stereo not given in full) 0.376 and 0.0486
CO[C@H]1COC(=O)CC=C[C@@H](C)COC(=O)[C@@H](OCc2ccccc2)C=C[C@@H]1C 1.19
CCCC[C@@H]1CN2[C@@H](CC[C@@H](C)[C@@H]2c2ccc(Br)cc2)C(=O)O1 0.883 and 0.821
CCN1C(=O)[C@H]2[C@H]3[C@H](O)[C@H](O)CC(=NOC[C@@H](O)COCc4ccco4)[C@@H]3CC[C@H]2C1=O -1.86 and -0.599
C=CCN(CCCCC)C(=O)C(c1cccs1)N(C(=O)/C=C\C(=O)O)c1ccc(CCO)cc1 (stereo not given) -0.6 and -0.665
C=CCN(C(=O)C1N(c2c(Cl)cccc2CO)C(=O)C2C(C(=O)O)C3C=CC21O3)c1ccc(OC)cc1 (stereo not given) -0.286 and -0.651
C=CCN(CCCC)C(=O)C1N(C(C)(C)CO)C(=O)C2C(C(=O)O)C3C=CC21O3 (stereo not given) 0.0887 and -0.0844
C=C[C@@H](C)[C@@H](O)c1ccc(OCCO)cc1 -0.115 and -0.247
C=CCN(CCCCC)C(=O)C1N(C(C)(C)CO)C(=O)C2C(C(=O)O)C3C=CC21O3 (stereo not given) -0.188 and -0.0857
CCOC(=O)[C@@H]1CC2O[C@]23C[C@@H]1C(=O)N1CCC[C@@H]1[C@H]3O[Si](C)(C)C(C)(C)C (stereo not given in full) 0.147 and 5.07
CCOC(=O)C[C@H]1[C@H](OC(=O)c2ccccc2-c2ccccc2)[C@@H](NC(=O)Cc2ccc(OC)cc2)c2cc(OCCCO)ccc2N1C(=O)Cc1ccc(OC)cc1 -0.904 and 0.828
COC(=O)CC=C[C@@H](C)[C@@H](CO)NS(=O)(=O)c1ccc(C)cc1 -0.00804 and 0.453
C[N+](C)(C)CCCCCCNC(=O)[C@@H]1C[C@@H]2C(=O)N[C@@H](CCCC[N+](C)(C)C)C(=O)N2[C@@H]1c1ccc(O)cc1 0.105 and -0.431
COC(=O)C1=C(C)N(Cc2ccccc2)C2=C3C(=O)CCC[C@@H]3[C@@](O)(C(=O)OC)C(=O)N2[C@@H]1c1ccccc1 -0.0562 and 0.13
O=C1C[C@]2(c3ccc([N+](=O)[O-])cc3)C(=O)N(Cc3ccccc3)c3cc(CO)ccc3[C@H]2N1C1CCCCC1 0.644 and -1.56
CC(C)=CCCC(C)=CCON=C1C[C@@H](O)[C@@H](O)[C@@H]2[C@@H]3C(=O)N([C@@H](C)c4ccccc4)C(=O)[C@@H]3CC[C@H]12 -0.306
C[C@@H]1CC[C@H]2C(=O)NC[C@@H](O)CN2[C@H]1c1ccc(Br)cc1 0.283 and 0.229
COc1ccc(O[C@H]2C=C[C@@H](c3ccccc3)O[C@@H]2COC(=O)CCC(C)=NO[C@H](C)c2cn([C@H](CO)Cc3ccccc3)nn2)cc1 0.0167 and -2.56
C=CCN(CCCC)C(=O)C(c1cccs1)N(C(=O)/C=C\C(=O)O)c1c(Cl)cccc1CO (stereo not given) -0.319 and -0.507
CC(CO)N1C(=O)[C@@H]2C3C(=O)OCCC=C[C@H]3OC23C=CCN(c2ccc(Cl)cc2)C(=O)[C@@H]13 (stereo not given in full) 1.03 and 1.11
C=CCN(C(=O)C(c1cccs1)N(CCOCCO)C(=O)/C=C\C(=O)O)C(C)(C)C (stereo not given) -0.904 and -0.857
C=C[C@H](OC)[C@@H](O)c1ccc(O)c(F)c1 -0.137 and -0.407
CC(CO)N1C(=O)[C@@H]2C3C(=O)OCCC=C[C@H]3OC23C=CCN(C(C)(C)C)C(=O)[C@@H]13 (stereo not given in full) 0.0644 and 0.425
